In PubChem BioAssay AID602410 (Johns Hopkins Ion Channel Center, 2012):
Among all 340,000 compounds or so, about 2,800 (0.82%) were called active.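 The calls were made as follows: active = B-score under library mean minus 4 SD, starting fluorescence ratio at most library mean plus 5 SD; inactive = the rest.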 The entries come from a sample that favours actives as a whole.

What follows are compounds tested against Potassium channel subfamily K member 3 (Homo sapiens) (UniProt O14649) (assay: blockers of TASK1 two-pore potassium channel – CHO cells, FluxOR thallium flux, B-score, primary screen (AID 602410;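 as to B-score: more negative B-score means stronger inhibition of thallium flux through KCNK3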)). Settings: CHO-KCNK3 thallium flux, FluxOR fluorescence, at 10 µM; hits give low values.
Chain of Potassium channel subfamily K member 3 (Homo sapiens) (O14649 whole entry, looked up): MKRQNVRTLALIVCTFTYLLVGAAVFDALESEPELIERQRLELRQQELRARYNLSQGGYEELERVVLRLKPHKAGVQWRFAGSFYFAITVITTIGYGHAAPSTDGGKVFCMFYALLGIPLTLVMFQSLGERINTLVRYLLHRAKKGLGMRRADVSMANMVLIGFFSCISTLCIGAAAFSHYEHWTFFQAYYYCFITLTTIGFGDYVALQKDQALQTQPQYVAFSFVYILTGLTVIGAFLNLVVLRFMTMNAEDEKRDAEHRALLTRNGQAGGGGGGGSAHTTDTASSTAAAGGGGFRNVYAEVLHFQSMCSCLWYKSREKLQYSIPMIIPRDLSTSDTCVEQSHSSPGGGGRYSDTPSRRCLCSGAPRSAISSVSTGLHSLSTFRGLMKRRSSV

Structure (SMILES)	B-score
CCCCn1c(N)c(N(CCOC)C(=O)c2cccc(S(=O)(=O)N3CCCCC3)c2)c(=O)[nH]c1=O	inactive
COc1ccc(Nc2ncnc3ccc(Br)cc23)c(OC)c1	inactive
CS/C(=C\C(=O)c1ccco1)Nc1ccccc1Cl	-11.4 (active)
COc1ccccc1N1CCN(c2nc(C)cc(=O)[nH]2)CC1	inactive
Cc1ccc(C(=O)N/C(=C\c2cn(S(=O)(=O)N(C)C)c3ccccc23)C(=O)N2CCCC2)cc1	inactive
Cc1nn(CC(=O)Nc2ccc(N(C)C)cc2)c(C)c1[N+](=O)[O-]	inactive
Cc1cc(C)c2cc(CN(Cc3nnnn3Cc3ccc(F)cc3)C3CCCC3)c(=O)[nH]c2c1	inactive
CCOC(=O)CNC(=O)CSc1ccc2nnc(-c3cccnc3)n2n1	inactive
COc1cccc(COc2ccc(N(C)S(=O)(=O)c3ccccc3)cc2)c1	-13.2 (active)
COc1cc(NC(=O)c2cccs2)ccc1NC(=O)c1ccccc1Cl	inactive
CCOc1ccc(OCC)c(NC(=O)C2CCN(S(=O)(=O)c3c(C)noc3C)CC2)c1	inactive
CC(C)[C@H](NC(=O)Nc1ccc(S(N)(=O)=O)cc1)C(=O)O	inactive
CC1COc2ccccc2N1C(=O)c1cccnc1Cl (stereo not given)	inactive
COc1ccc(S(=O)(=O)N(C)CC(=O)NCCCN2CCOCC2)cc1Cl	inactive
CN(CCNC(=O)c1cc2c(-c3ccccc3F)nn(C)c2s1)C1CCCCC1	inactive
O=C1NC(c2ccncc2)Nc2sc3c(c21)CCCC3 (stereo not given)	inactive
Cc1cccc(-c2nc3ccc(C(=O)NCCN4CCN(C)CC4)cc3nc2-c2cccc(C)c2)c1	-9.46 (active)
COc1ccccc1OCC(=O)Nc1ccccc1C(=O)NC1CC1	inactive
O=C(NCCc1ccccn1)c1nc(Cn2cc([N+](=O)[O-])cn2)no1	inactive
COC(=O)C(C)Sc1ccc2nnc(-c3cccc(F)c3)n2n1 (stereo not given)	inactive
COC(c1ccccc1)c1nnc(CCC(=O)N2CCN(CCOc3ccccc3)CC2)o1 (stereo not given)	inactive
Cc1ccc(Cl)cc1NC(=O)CN1CCN(S(=O)(=O)N2CCOCC2)CC1	inactive
O=C(NCCCO)c1cc2c([nH]c3ccccc32)c(-c2ccc(F)cc2)n1	inactive
COCCCNCCOCCOc1ccc(Cl)cc1Br	inactive
CCCc1cc(C(=O)N2CCCC(CO)(CCCc3ccccc3)C2)n(C)n1 (stereo not given)	-9.3 (active)
Cc1ccc(F)c(NC(=O)CCc2ccccc2)c1	inactive
Clc1ccc(-c2cc(C3CCNCC3)[nH]n2)c(Cl)c1	inactive
CCc1nc(SCC(=O)NNC(=O)c2ccc(C)cc2)c2ccccc2n1	-8.73 (active)
CCOc1ccccc1Oc1cn[nH]c1-c1ccc(OC)cc1O	-8.87 (active)
COc1ccc(N(Cc2ccccc2)S(=O)(=O)c2cccc(C(=O)O)c2)cc1	inactive
